Test results: ChEMBL document CHEMBL3988442, “University of Dundee, Small-Polar-MMV Screening Library” (2021)
Out of some 53,000 compounds screened, about 900 (1.7%) showed an effect of 50% or more. The full list was thinned out, with strong results kept by preference.

System: Mycobacterium tuberculosis
Assay: Cornell - Phenotypic assay to identify agents that inhibit growth of Mycobacterium tuberculosis
Assay type: functional
Set-up: scale not given: direction of the effect not stated beside the values
Details: 10 mM as filed; unlikely as a test dose

Structure (SMILES) | Percent Effect [%]
c1cnc(Nc2ccc(C3CCCCN3Cc3ccncc3)cn2)nc1 (configuration not stated) | 63.94
Cc1nnc(SCC(=O)c2cc3c(cc2Cl)NC(=O)C3)o1 | 14.6
O=C(NC1CC1)N1C[C@H]2CN(Cc3cccc(F)c3)C(=O)[C@H]2C1 | -1.024
O=C(NCCn1cnnc1C1CC1)c1c(O)cc(F)cc1F | -13.58
CCc1c(C)sc(NC(=O)CN2CCN(CC)CC2)c1C(=O)OC | 85.25
CCCN1C[C@H]2CC[C@@H]1CN(Cc1cccc(-n3cccn3)c1)C2 | 9.471
CCc1ccc(NC(C(N)=O)c2ccc(F)cc2)cc1 (configuration not stated) | 17.32
Cc1cc(C)n(CCCn2cncc2-c2ccc3c(c2)CC(C)N3C)n1.Cl (configuration not stated) | 63.97
Fc1ccc(N2CCC3(CC2)CC(OCc2cccnc2)CO3)cc1.O=C(O)C(F)(F)F (configuration not stated) | 62.76
c1ccc(-c2cc(CN3C[C@@H]4CC[C@H](C3)N(CC3CC3)C4)on2)cc1 | 34.91
CC(NC(=O)N1CCNC(=O)CC1)c1ccc(OC(F)F)cc1 (configuration not stated) | -26.09
Cc1nc(-c2ccnn2C)cc(C2CCCN(S(C)(=O)=O)C2)n1 (configuration not stated) | 29.58
Cc1ccc(-c2ccccc2CC2(C(=O)NC(C)C)CCCNC2)cc1 (configuration not stated) | 60.07
CNc1ncc2c(n1)CN(CCc1ccc(Cl)cc1)C2=O | 6.698
N#Cc1cc(NS(=O)(=O)c2cc(C(=O)O)cc(Cl)c2Cl)ccc1F | 13.91
CN(C)C1COC2(CCN(Cc3ccncc3)CC2)C1 (configuration not stated) | 9.126
COc1ccc(CNC(C)c2ccc(Cl)c(Cl)c2)c(OC)c1OC (configuration not stated) | 81.35
CC[C@H]1N(C)CCC[C@]12CCC(=O)N2Cc1ccncc1.O=C(O)C(F)(F)F.O=C(O)C(F)(F)F | 4.525
NC(=O)C1CCN(C(=O)CCSCc2ccc(Cl)c(Cl)c2)CC1 | 42.57
CCC1c2ccc(C)n2CCN1C(=O)Cn1cnc2sc(C)cc2c1=O (configuration not stated) | 27.93
COCc1nc(C2CCN(Cc3ncc[nH]3)CC2)no1 | -22.72
CC(=O)Nc1nc(C2CCN(CC(N)=O)CC2)cs1 | 1.083
Cc1nc2sccn2c1CN(CCCN(C)C)Cc1ccco1.O=C(O)CC(O)(CC(=O)O)C(=O)O | 33.13
CC(=O)c1cccc(NC(=O)Cn2cc(I)cn2)c1 | 18.59
Cc1cc(C)n(C2CCN(c3ncnc4sc5c(c34)CCNC5)C2)n1 (configuration not stated) | 11.06
Cc1cc(NC(=O)NCc2nncn2C)ccc1OC(C)C | -0.4289

Structure (SMILES) | Percent Effect [%]
CNc1oc(COc2ccc3c(c2)OCO3)nc1C#N | -5.351
CN1CCN(CC(CC(=O)Nc2ccc(Cl)cc2)C(=O)O)CC1 (configuration not stated) | 46.61
COc1ccc(Cl)cc1CCNC(=O)NCc1ncnn1C | 19.31
CC(C)(C)c1n[nH]cc1CNCC1CCN(C2CC2)C1.Cl (configuration not stated) | 94.59
COCC(=O)N1CCc2ncc(Cn3cncn3)n2CC1 | 12.01
CC(=O)NCCCNCc1c(C)nn(CC(C)C)c1N(C)C | 2.619
COc1cc(C2Nc3cc(Cl)ccc3C3=NCCN32)ccc1O (configuration not stated) | 80.22
Cc1nn(C)cc1-c1cc(C(F)(F)F)n(CCCN)n1 | -15.46
Cc1nn(C)cc1S(=O)(=O)N[C@@H]1CC[C@@H](n2ccnc2C)[C@@H]1O | -21.64
O=C(NCCC(=O)N1CCCC1)c1ccc(SCc2cccnc2)cc1 | 35.93
Cc1cc(C(=O)Nc2cccn(Cc3ccc(F)cc3)c2=O)no1 | 24.65
Cc1nc(CN2CCc3nc(NC(C)C)nc(C)c3C2)cs1 | 38.07
COc1ccc(C(=O)N2CC(=O)N(C3CCC3)CC(O)C2)cc1OC (configuration not stated) | -13.29
CCc1c(C)nc(SCc2ccccn2)[nH]c1=O | 11.8
COc1cc(C(=O)Nc2nc(C)no2)ccc1C | 102.2
CCn1cc2c(n1)CN(Cc1ccc(F)cc1)CC2COCC1CC1.O=C(O)C(F)(F)F (configuration not stated) | 11.94
CNC(=O)C1CCN(C(=O)NCc2ccc(-c3ccn[nH]3)cc2)CC1 | -24.99
Cc1nccn1-c1nccnc1C1CCCN(C2CCCC2)C1 (configuration not stated) | -26.29
CCN1CCc2nc(N3CCOCC3)nc(NC(C)C)c2C1 | 16.58
Cc1cnn(CCNCc2ccc(OCc3csc(C)n3)cc2)c1 | 22
Cc1cc(C)n(-c2nc(NCCCO)c3c4c(sc3n2)CCCC4)n1 | 82.78
CC(C)(C)c1n[nH]cc1CNC1CCC(OCC(F)(F)F)CC1.Cl (configuration not stated) | -6.883
Cc1cc2ccccc2n1CCC(=O)N1CCC2(CC1)CNC(=O)C2 | -9.599
Cn1cc(CN2CCOC3(CCCN(c4cccc(F)c4)C3)C2)cn1.O=C(O)C(F)(F)F.O=C(O)C(F)(F)F (configuration not stated) | -3.324
CN([C@@H]1CC[C@@H](N2CCCC2)[C@@H]1O)S(=O)(=O)c1ccccc1 | 24.86
Cc1ccccc1S(=O)(=O)N[C@@H]1CC[C@@H](N2CCNC(=O)C2)[C@@H]1O | 54.18

Structure (SMILES) | Percent Effect [%]
O=C(NCCN1CCC(c2cccs2)CC1)Nc1cccs1 | 107.5
Cc1noc(-c2cnc(NC3CC3)nc2-c2ccco2)c1C | 21.85
Cc1cc(C)c(C(=O)N(C)CCN(C)C(=O)c2[nH]c(C)cc2C)[nH]1 | 1.614
CS(=O)(=O)c1cn[nH]c1C1CCCCN1C(=O)c1cncs1 (configuration not stated) | -10.78
O=C(O)C(F)(F)F.O=C(c1c[nH]cn1)N1CCOCC2(C1)CN(c1ccccc1)C(=O)CO2 (configuration not stated) | 29.26
CSCCCNC(=O)C(c1ccccc1C)N(C)C (configuration not stated) | 37.97
CC(C)C[C@H](N)COc1cccc(F)c1Oc1ccc(Cl)cc1 | 107.4
Cc1cnn(C2CCCN(C(=O)CCc3cnn(C)c3)C2)c1 (configuration not stated) | -9.516
Cc1ccc(CN2CCC3(CC2)C(=O)Nc2ccccc23)s1.O=C(O)C(F)(F)F | 18.05
CN(C)Cc1cc(=O)n2c(n1)CN(C(=O)c1ccc[nH]1)CCC2.O=C(O)C(F)(F)F | -35.4
Cl.NC(CC1CCCC1)c1ccccc1 (configuration not stated) | 23.09
Fc1cccc2[nH]c(CN3CCn4c(nnc4C4CC4)C3)nc12 | -6.1
Cc1cc2c(cc1Cl)C=CC1(CCN(CC(=O)NC3CCCC3)CC1)O2 | 71.56
CCCN(C(=O)c1cccnc1)c1nc2c(s1)CCc1c-2cnn1C | 30.71
CCc1noc(C(C)N2CCN(CC(=O)N3CCOCC3)CC2)n1 (configuration not stated) | 11.6
CCOc1ccc(NC(=O)N2CCOC(C(N)=O)C2)cc1C (configuration not stated) | -10.8
CNC(=O)Cn1ccc2ccc(NC(=O)C(C)C)cc21 | 6.028
CN(C)CC(=O)N1CCCC1c1ccccn1 (configuration not stated) | -4.262
O=C(O)C(F)(F)F.O=C(O)C(F)(F)F.c1csc(CN2CCC3(CC2)CCN(CC2CC2)CC3)n1 | -43.47
CCc1cccc2c(CC(=O)N(C)CCN(C)C)c(C)[nH]c12.O=C(O)CC(O)(CC(=O)O)C(=O)O | 51.84
CCC(C)N1CCc2nc(N3CCCC3)nc(NC(C)C)c2C1 (configuration not stated) | -13.77
COCCC(=O)N1C[C@H]2CN(Cc3cccnc3)C(=O)[C@H]2C1.O=C(O)C(F)(F)F | 9.901
COCCNC(=O)c1cccnc1Sc1cc(OC)ccc1OC | -23.48
COCC(=O)N1CCCC1(C(=O)N(C)C)c1cnccn1 (configuration not stated) | 19.92
CC(C)(CC(=O)Nc1cccc(Oc2ccccn2)c1)C(=O)O | -19.67
O=C(NCc1ccnc(OCC2CC2)c1)C1COc2ccccc2O1 (configuration not stated) | 12.77

Structure (SMILES) | Percent Effect [%]
CC(=O)NCCNC(=O)Nc1ccc(Br)cc1C(C)C | -45.7
O=C(N1CCOCC1)n1cnc2ccccc21 | 14.08
CC(NC(=O)NCc1ccccc1)(C(=O)O)c1ccco1 (configuration not stated) | -57.05
Cc1csc(N2CCCN(C(=O)c3csc(C)n3)CC2)n1 | 20.78
c1cc(-c2n[nH]cc2-c2ccnc(N3CCCC3)n2)ccn1 | 22.12
CC(OCC1CC1)C(=O)N1CCCN(Cc2nccn2C(C)C)CC1 (configuration not stated) | 14.16
Cc1cc(C(=O)N2CCc3c(CN(C)C(C)C)n[nH]c3C2)[nH]n1 | 21.29
O=C(NCCc1cc(N2CCOCC2)nc(N2CCCC2)n1)C1CC1 | 50.32
COc1ncc(-c2cc(NCCN(C)C)nc3[nH]ccc23)c(OC)n1 | -22.77
Cc1cccc(CN2C[C@@H]3CN(C(=O)NC(C)C)C[C@@H]3C2=O)n1.O=C(O)C(F)(F)F | 25.36
Cc1noc(C)c1C(=O)N[C@@H]1CCC[C@@H](Oc2ccccc2)[C@@H]1O | 50.47
Cc1cc(-n2cncn2)n2ncnc2n1 | 64.26
COCc1nc2cc(NCc3ccncc3)ccc2o1 | 39.69
CC(NC(=O)OC(C)(C)C)c1nnc(S(=O)(=O)Cc2ccc(Cl)cc2)o1 (configuration not stated) | 103.3
Cc1noc(C)c1-c1cccc(C2CN(S(=O)(=O)N(C)C)CCO2)n1 (configuration not stated) | 37.24
Cc1cc(C)n(CCN2CCC(N(C)Cc3nnc(C)n3C)C2)n1 (configuration not stated) | -7.03
Cc1ccc(S(=O)(=O)NCCNc2cc(-n3cccc3)ncn2)c(C)c1 | 53.05
CCN(Cc1cccc(Cl)c1)Cc1ncc(C(C)(C)C)o1 | 0.2424
O=C(NCC(O)c1ccsc1)c1sccc1OC(F)F (configuration not stated) | 14.09
Cc1cccc(CN(Cc2ccccn2)Cc2ncc(C(C)(C)C)o2)c1 | 69.04
CC(=O)c1ccc(N2CCN(C(=O)c3cc(C(C)C)nn3C)CC2)cc1 | 16.14
Cn1ccc2c(NC(=O)Cn3ncc4c(c3=O)CCCCC4)cccc21 | 7.683
CC1CN(c2ccc(NC(=O)Cn3cccn3)cc2)CCO1 (configuration not stated) | -5.599
Cc1cc(NC(=O)Cc2ccccc2O)c[nH]c1=O | 77.58
